From PubChem BioAssay
USP1-UAF1 inh: inhibitors of human USP1/UAF1 deubiquitinase | O94782 | recombinant USP1/UAF1, Ub-Rhodamine cleavage fluorescence | Potency, µM (top dose mostly 57.1 µM), most hits filed as inhibitors | 390,000 compounds, 0.23% hits; active means well fitted inhibition curve with a large enough effect; inconclusive means small, poorly fitted or top-dose-only effect; inactive means no such curve, though single readings can be large or run the other way; further: nearly all actives have a fitted effect of over 60% in size
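In this screen, compounds sit with the deubiquitinase complex (1nM) for 15 min at room temperature before Ub-Rho is added at 150nM final. Fluorescence rise is then followed for 6 reads every 60 seconds.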
TRHR agonist: agonists of human TRH receptor | activation, % at 2 µM | 360,000 compounds, 0.18% hits | TRHR cells, calcium flux fluo-8, FDSS agonist mode | P34981
Target sequence (P34981 whole entry, looked up): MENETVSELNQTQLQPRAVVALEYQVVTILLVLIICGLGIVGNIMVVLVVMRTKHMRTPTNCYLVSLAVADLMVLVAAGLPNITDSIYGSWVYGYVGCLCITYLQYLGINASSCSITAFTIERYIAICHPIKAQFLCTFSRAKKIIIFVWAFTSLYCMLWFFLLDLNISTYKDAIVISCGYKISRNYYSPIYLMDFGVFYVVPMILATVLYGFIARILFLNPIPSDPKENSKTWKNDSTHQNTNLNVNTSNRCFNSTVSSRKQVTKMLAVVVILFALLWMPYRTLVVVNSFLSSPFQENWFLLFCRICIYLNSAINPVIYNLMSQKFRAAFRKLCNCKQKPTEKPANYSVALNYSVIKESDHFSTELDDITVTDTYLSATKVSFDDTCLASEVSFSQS
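Fluo-8-loaded TRHR cells; 10 s baseline, compound added, kinetic Ca2+ fluorescence read 1/s, agonist mode.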
D1 antag: human D1 dopamine receptor antagonism | AID 504652 | P21728 | 360,000 compounds, 3.2% hits | HEK293 TREx D1 cells, calcium flux, dopamine EC80; hits give low values | activity change, negative = inhibition, % at 10 µM; in the data active means activity change below about -30%
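Inducible Hek293 Trex D1 cells (tetracycline, overnight, 30 C). Calcium dye 30–90 min RT. Antagonist mode: EC80 dopamine added after 180 s compound read.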
D1 agonist: human D1 receptor agonism; activation, % at 2 µM; HEK293 T-REx D1 cells, calcium flux, agonist mode; 360,000 compounds, 1% hits; P21728
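Agonism was scored from calcium flux recorded over 180 s (1 read/s) after pintool compound addition, following a 10-cycle baseline. Cells were inducible force-coupled HEK293 TREx D1, plated overnight at 30 C and loaded with no-wash calcium dye.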
TRHR PAM: allosterically enhances the human TRH receptor. P34981. 360,000 compounds, 0.66% hits. TRHR cells, fluo-8 calcium fluorescence, EC20 TRH enhancement. enhancement, % at 2 µM; in the data active means enhancement above about 30%
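Enhancer read-out: after compound pinning and an initial kinetic agonist-mode read, an EC20 of TRH (10 nM final) was injected and fluo-8 calcium signal (Ex 480/Em 530) followed at 1 s/cycle for 100 cycles in TRHR-expressing cells.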
D1 potentiator: potentiators of human D1 dopamine receptor | potentiation, % at 10 µM | 360,000 compounds, 0.036% hits | HEK293 TREx D1 cells, calcium flux, dopamine EC20 potentiation; in the data active means potentiation above about 30%
Numbers stand for hits; ! = a repeat was not active. The list is not random: actives were taken first. Their share in the collection is about 4.4%. Unless noted, no stated cut-off is given here; in the data, active means activation above about 30%; inactive means the rest.

Results for Cc1cc(C)n(-c2ccc(C(=O)Nc3ccccn3)cc2)n1 ?
USP1-UAF1 inh: inactive; TRHR agonist: inactive; D1 antag: inactive; D1 agonist: inactive; TRHR PAM: inactive; D1 potentiator: inactive

What do the screens show for `O=C1CN(C(=O)COC(=O)c2cccc(OCc3ccccc3)c2)c2ccccc2N1`?
USP1-UAF1 inh: inactive; TRHR agonist: inactive; D1 antag: -89; D1 agonist: inactive; TRHR PAM: inactive; D1 potentiator: inactive

What do the screens show for `CCc1ccc(N(C(=O)c2csnn2)C(C(=O)NC(C)(C)CC)c2ccccn2)cc1` (configuration not stated)?
USP1-UAF1 inh: inactive; TRHR agonist: inactive; D1 antag: -66; D1 agonist: inactive; TRHR PAM: inactive; D1 potentiator: inactive

What do the screens show for `CCOC(=O)c1c(NC(=S)Nc2ccc(OC)cc2)sc2c1CCCCC2`?
USP1-UAF1 inh: inactive; TRHR agonist: inactive; D1 antag: inactive; D1 agonist: inactive; TRHR PAM: inactive; D1 potentiator: inactive

What do the screens show for `O=S(=O)(NCc1ccccc1)NCc1cccc(C(F)(F)F)c1`?
USP1-UAF1 inh: inactive; TRHR agonist: inactive; D1 antag: -38; D1 agonist: inactive; TRHR PAM: inactive; D1 potentiator: inactive

Results for Cc1ccsc1CN(C(=O)COc1cccc(C)c1C)C1CCS(=O)(=O)C1 (configuration not stated) ?
USP1-UAF1 inh: inconclusive; TRHR agonist: inactive; D1 antag: inactive; D1 agonist: inactive; TRHR PAM: inactive; D1 potentiator: inactive

What do the screens show for `CCC1Oc2ccccc2N(CC(=O)NCCCN2CCN(c3ccc(OC)cc3)CC2)C1=O` (configuration not stated)?
USP1-UAF1 inh: inactive; TRHR agonist: inactive; D1 antag: -90; D1 agonist: inactive; TRHR PAM: inactive; D1 potentiator: inactive

Results for CCCOP(=O)(OCCC)C(Nc1ccc(C(C)C)cc1)c1ccc([N+](=O)[O-])cc1 (configuration not stated) ?
USP1-UAF1 inh: inactive; TRHR agonist: inactive; D1 antag: -33; D1 agonist: inactive; TRHR PAM: inactive; D1 potentiator: inactive

What do the screens show for `COc1ccccc1NS(=O)(=O)c1cc(NC(=S)NCCN2CCOCC2)ccc1N1CCOCC1`?
USP1-UAF1 inh: inactive; TRHR agonist: inactive; D1 antag: -34; D1 agonist: inactive; TRHR PAM: inactive; D1 potentiator: inactive

What do the screens show for `COc1cccc(NC(=O)CN(C)C(=O)/C=C/c2ccc(S(=O)(=O)N3CCCCCC3)cc2)c1`?
USP1-UAF1 inh: inactive

Results for O=S(=O)(c1ccc(Br)cc1)N1CCn2cccc2C1c1ccc(Br)cc1 (configuration not stated) ?
USP1-UAF1 inh: inactive; TRHR agonist: inactive; D1 agonist: inactive; TRHR PAM: inactive; D1 potentiator: inactive

What do the screens show for `COc1ccc2c(c1)c1c(c(=O)n(-c3ccccc3)c(=O)n1CC(=O)Nc1ccc(C)c(C)c1)n2C`?
USP1-UAF1 inh: inactive; TRHR agonist: inactive; D1 antag: inactive; D1 agonist: inactive; TRHR PAM: inactive; D1 potentiator: inactive

What do the screens show for `Cc1cc(-c2nnc(-c3cc4ccccc4oc3=O)o2)c(C)n1-c1ccccc1`?
USP1-UAF1 inh: inactive; TRHR agonist: inactive; D1 antag: -43; D1 agonist: inactive; TRHR PAM: inactive; D1 potentiator: inactive

How did O=C(CNC(=O)C1CCCCC1)NNC(=O)c1ccc(Cl)cc1Cl do in these assays?
USP1-UAF1 inh: inactive; TRHR agonist: inactive; D1 antag: inactive; D1 agonist: inactive; TRHR PAM: inactive; D1 potentiator: inactive

What do the screens show for `Cc1cc(C)cc(NC(=O)CSc2nc(=O)[nH]c3c2CCC3)c1`?
USP1-UAF1 inh: inactive; TRHR agonist: inactive; D1 agonist: inactive; TRHR PAM: inactive; D1 potentiator: inactive

What do the screens show for `C=CCNC(=O)c1onc(CSc2ccc(F)cc2)c1C(=O)O`?
USP1-UAF1 inh: inactive; TRHR agonist: inactive; D1 antag: -34.3; D1 agonist: inactive; TRHR PAM: inactive; D1 potentiator: inactive

What do the screens show for `COc1cccc(CSc2nc3ccccc3c3nc(CCn4c(C)nc5ccccc54)nn23)c1`?
USP1-UAF1 inh: inactive; TRHR agonist: inactive; D1 antag: inactive; D1 agonist: inactive; TRHR PAM: inactive; D1 potentiator: inactive

How did CCOc1ccccc1NS(=O)(=O)c1cc2[nH]c(=O)c(=O)[nH]c2cc1C do in these assays?
USP1-UAF1 inh: inconclusive; TRHR agonist: inactive; D1 antag: inactive; D1 agonist: inactive; TRHR PAM: inactive; D1 potentiator: inactive

Results for CC(=O)c1c(C)[nH]c(C(=O)Nc2cccc(C#N)c2)c1C ?
USP1-UAF1 inh: inconclusive; TRHR agonist: inactive; D1 antag: inactive; D1 agonist: inactive; TRHR PAM: inactive; D1 potentiator: inactive

What do the screens show for `Cc1cccc(NC(=O)Cn2c(=O)oc3cc(S(=O)(=O)NCc4ccccc4)ccc32)c1`?
USP1-UAF1 inh: inactive; TRHR agonist: inactive; D1 antag: -34.8; D1 agonist: inactive; TRHR PAM: inactive; D1 potentiator: inactive

What do the screens show for `Cc1cc2c(s1)c1cnn(Cc3ccc(Br)cc3)c(=O)c1n2C`?
TRHR agonist: inactive; D1 antag: inactive; D1 agonist: inactive; TRHR PAM: inactive; D1 potentiator: inactive

How did CCOC(=O)c1c(C)[nH]c(CCC(=O)Nc2ccc(C)c(F)c2)c1C do in these assays?
USP1-UAF1 inh: inactive; TRHR agonist: inactive; D1 antag: inactive; D1 agonist: inactive; TRHR PAM: inactive; D1 potentiator: inactive

How did N#C/C(=C/c1ccc(N2CCCCC2)o1)c1cccc(F)c1 do in these assays?
USP1-UAF1 inh: 18µM; TRHR agonist: inactive; D1 antag: inactive; D1 agonist: inactive; TRHR PAM: inactive; D1 potentiator: inactive

What do the screens show for `COc1ccccc1C(=O)NC(=O)Nc1ccc(-n2nc(C(F)(F)F)cc2C(F)(F)F)cc1`?
USP1-UAF1 inh: inactive; TRHR agonist: inactive; D1 antag: inactive; D1 agonist: inactive; TRHR PAM: inactive; D1 potentiator: inactive

Results for COc1ccc(/C=C(\C#N)C(=O)NCCc2ccccc2)cc1OCc1ccccc1 ?
USP1-UAF1 inh: inactive; TRHR agonist: inactive; D1 antag: inactive; D1 agonist: 33; TRHR PAM: inactive; D1 potentiator: inactive

How did COc1ccc(CCNC(=O)c2cnn(-c3cccc(C)c3)c2C2CCN(C(=O)OC(C)(C)C)CC2)cc1OC do in these assays?
USP1-UAF1 inh: inconclusive; TRHR agonist: inactive; D1 antag: inactive; D1 agonist: inactive; TRHR PAM: inactive; D1 potentiator: inactive

Results for CC1CCCCN1C(=O)CSc1c2c(nc3cc(Cl)ccc13)CCCC2 (configuration not stated) ?
USP1-UAF1 inh: inactive; TRHR agonist: inactive; D1 antag: inactive; D1 agonist: inactive; TRHR PAM: inactive; D1 potentiator: inactive

Results for COc1cccc(NC(=O)CN(C)C(=O)/C=C/c2ccc3ccccc3n2)c1 ?
USP1-UAF1 inh: inactive; TRHR agonist: inactive; D1 antag: -46; D1 agonist: inactive; TRHR PAM: inactive; D1 potentiator: inactive
